Hits are enriched below; roughly 6.6% of the tested compounds scored in any of these assays.
KB-V1 cytotox: qHTS assay for MDR1-selective chemotherapeutics: Primary screen using the drug-selected MDR subline cells KB-V1; Potency, µM (doses to about 46.1 µM), most hits filed as cytotoxic; AID 1347076, 2019; 3.4% of 400,000 active; KB-V1 MDR cells viability, CellTiter-Glo, 72 h; further: on the % scale 0 is the no-effect control and ±100 the full control effect; nearly all actives have a fitted effect of over 60% in size
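Potencies derive from concentration-effect curves fitted to normalized luminescence (CellTiter-Glo) of KB-V1 cells treated for 72 h at 37 degrees C in phenol-red-free DMEM containing 10% FBS.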
SW480 rerep: A quantitative high throughput screen for small molecules that induce DNA re-replication in SW480 colon adenocarcinoma cells; 1.8% of 340,000 active; SW480 DNA re-replication, Hoechst DNA content imaging, 48 h; Potency, µM (series often up to 46.1 µM), for the others: at the top dose re-replication activation, usual class: activators; further: % of control where 0% means no effect; nearly all actives have a fitted effect of over 55% in size
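Image-based DNA-content assay: after two days of treatment, nuclei were labelled with the DNA dye Hoechst and imaged, and hits were compounds raising the count of nuclei showing high fluorescence intensity.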
MCF10A rerep: A quantitative high throughput screen for small molecules that induce DNA re-replication in MCF 10a normal breast cells | MCF 10A DNA re-replication, Hoechst nuclear intensity, 48 h | Potency, µM (series often up to 46.1 µM), for the others: at the highest dose activity, positive = re-replication, most hits filed as activators | 2.9% of 350,000 active | AID 624296, 2012; further: % of control where 0% means no effect; nearly all actives have a fitted effect of over 50% in size
RGS4 inhibitor: Inhibitors of Regulator of G Protein Signaling (RGS) 4: qHTS; Transcreener GDP fluorescence polarization, RGS4-accelerated GTP hydrolysis; Potency, µM (highest dose often 114 µM), for inactives: at the top dose activity change, negative = inhibition, most hits filed as inhibitors; 0.039% of 390,000 active; further: on the % scale 0 is the no-effect control and ±100 the full control effect; nearly all actives have a fitted effect of over 75% in size
Target sequence (P49798 whole entry, looked up): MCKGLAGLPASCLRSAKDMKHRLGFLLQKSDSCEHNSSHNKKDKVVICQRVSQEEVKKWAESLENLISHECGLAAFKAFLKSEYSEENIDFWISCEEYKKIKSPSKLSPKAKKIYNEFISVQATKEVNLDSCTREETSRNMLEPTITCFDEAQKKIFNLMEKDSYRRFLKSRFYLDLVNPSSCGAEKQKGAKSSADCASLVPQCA
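MLSMR compounds (23 nl, pin-transferred) preincubated 10 min at room temperature with a 500nM (2x) first reagent, then RGS4 at 900nM (2x) plus Transcreener GDP mix added; fluorescence polarization (620/688 nm) read before and after 90 min at 30 °C.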
KB-3-1 cytotox: qHTS assay for MDR1-selective chemotherapeutics: Primary screen using the parental adenocarcinoma cell KB-3-1. Potency, µM (highest dose often 46.1 µM), hits mostly cytotoxic. KB-3-1 viability, CellTiter-Glo ATP luminescence, 72 h. 1.4% of 400,000 active; further: on the % scale 0 is the no-effect control and ±100 the full control effect; nearly all actives have a fitted effect of over 60% in size
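Viability of parental KB-3-1 cells, measured by CellTiter-Glo luminescence, followed a 72 h incubation at 37 °C with pinned compounds in phenol-red-free DMEM containing 10% FBS.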
TSG101-PTAP inh: qHTS Assay for Iinhibitors of HIV-1 Budding by Blocking the Interaction of PTAP/TSG101 | Fluorescence polarization, FITC-PTAP peptide / Tsg101 binding | Potency, µM (top dose mostly 115 µM), for inactives: at the top dose activity change, negative = inhibition, hits mostly inhibitors | 340,000 tested, under 10 active | AID 493005, 2010; active means well fitted inhibition curve with a large enough effect in the main read-out, with a control signal flat, not every such curve was filed as active; inconclusive means small, poorly fitted or top-dose-only effect, or effect the other way, or a change in a side signal; inactive means no such curve, though single readings can be large or run the other way; further: % of control where 0% means no effect
Target sequence (Q99816 whole entry, looked up): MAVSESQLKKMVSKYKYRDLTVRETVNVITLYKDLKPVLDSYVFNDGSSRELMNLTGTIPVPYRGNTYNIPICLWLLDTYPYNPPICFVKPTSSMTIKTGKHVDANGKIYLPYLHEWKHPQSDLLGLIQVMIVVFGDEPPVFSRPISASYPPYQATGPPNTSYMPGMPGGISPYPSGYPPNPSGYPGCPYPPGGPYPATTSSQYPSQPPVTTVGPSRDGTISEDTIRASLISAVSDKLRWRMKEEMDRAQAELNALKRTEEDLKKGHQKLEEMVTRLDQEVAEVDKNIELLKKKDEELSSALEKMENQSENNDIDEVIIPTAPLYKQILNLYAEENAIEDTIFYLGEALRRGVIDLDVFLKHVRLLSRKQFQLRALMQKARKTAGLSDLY
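Fluorescence polarization binding of Tsg101 binding domain (10 uM final) to FITC-labeled PTAP peptide (50 nM final) in HEPES pH 7.5 buffer with NaCl, Tween 20, EDTA, TCEP. Compounds added before peptide; binding 20 min at RT.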
Numbers without * were called inactive; i = inactive; ? = inconclusive; · = not tested or not shown; [ ] = another dose, or the depositor's remark. Unless noted, the call rests on the fitted dose curve; in most records, active means well fitted curve in the direction sought with a large enough effect; inconclusive means small, poorly fitted or top-dose-only effect, or another doubt; inactive means no such curve, though single readings can be large; an effect the other way counts as inactive or inconclusive. Potency means the concentration at half of the fitted maximal effect.

SMILES	KB-V1 cytotox	SW480 rerep	MCF10A rerep	RGS4 inhibitor	KB-3-1 cytotox	TSG101-PTAP inh
COc1cccc(CNC(=O)CN2C(=O)N(c3c(C)cccc3C)S(=O)(=O)c3ccccc32)c1OC	?	·	·	24%	i	·
CCOC(=O)c1cc(-c2cccc(C(F)(F)F)c2)nc2nc(SC)[nH]c(=O)c12	i	-7%	-3%	-4%	i	-7%
C[C@@H]1O[C@H](C2CCCC2)Cc2[nH]c(=S)[nH]c(=O)c21	?	·	·	·	16µM*	·
COc1ccc(C(=O)CSc2[nH]c(=O)cc(C(F)(F)F)c2C#N)cc1	i	?	18µM*	-17%	?	-13%
O=c1c2sc3ccccc3c2n(Cc2cccc(Cl)c2)c(=O)n1Cc1ccccc1	i	·	·	7%	i	·
Cc1ccc2oc(/N=C(\N)NC(=O)C3CC3)nc2c1	5.2µM*	9.2µM*	?	1%	?	-1%
COc1cc(C(=O)Oc2cccc(/C=N/NC(=O)c3cc(C)[nH]n3)c2)cc(OC)c1OC	i	1%	3%	36%	i	-7%
CCN(CC)CCNC(=O)c1ccc(-n2c(-c3ccccc3)cc3c2CCCC3)cc1	·	·	·	-1%	·	·
Oc1ccc(Br)cc1/C=N/N1CCCCC1	i	-14%	12%	0%	i	2%
O=S(=O)(c1cc(F)ccc1F)N1CCN(c2ccccn2)CC1	i	?	1%	6%	i	-5%
COc1cc(NC(=O)CSc2c3c(nc4ccccc24)CCC3)cc(OC)c1OC	15µM*	46%	0%	-9%	i	-1%
CCOc1ccc2[nH]c(=O)c(CN(Cc3ccccc3OC)C(=O)c3ccccc3)cc2c1	4.6µM*	?	21µM*	23%	5.2µM*	-5%
Cc1cc2c(cc(C(=O)OCC(=O)NCc3cccs3)n2C(C)C)o1	?	8.2µM*	2.9µM*	-27%	9.2µM*	-1%
CCCS(=O)(=O)c1nc(S(=O)(=O)c2ccc(C)cc2)c(NCc2ccccc2Cl)s1	·	·	·	-10%	·	·
O=c1oc2ccc3ccccc3c2cc1-c1nnc(-c2ccccc2)o1	?	1%	1µM*	-21%	i	-1%
COC(=O)c1cn(NC(=O)Cc2ccc(Cl)cc2)c(=O)c2ccccc12	21µM*	-38%	?	-31%	i	-3%
CC1CCC(C(C)C)C(OC(=O)Cn2c(-c3ccc(F)cc3)[n+](C)c3ccccc32)C1 (stereo not given)	i	16µM*	?	1%	?	-2%
CCN1CCN(S(=O)(=O)c2ccc(Cl)c(C(=O)NCc3nc4ccccc4[nH]3)c2)CC1	i	10µM*	?	9%	?	1%
Cc1ccc(NC(=O)C2(C)Cc3ccccc3C(=O)O2)c(C)c1 (stereo not given)	?	·	·	4%	i	·
COC(=O)C1=C(C)NC(C)=C(C(=O)OCCCN2CCC(c3ccccc3)(c3ccccc3)CC2)[C@H]1c1cccc([N+](=O)[O-])c1	·	·	·	i	·	·
COc1ccc(Cn2c(=O)[nH]c3cc(C(=O)N4CCN(c5cc(Cl)ccc5C)CC4)ccc3c2=O)cc1	i	·	·	-2%	i	·
CCc1ccc(CCC(=O)Nc2sc3c(c2C#N)CCCC3)o1	?	3.3µM*	4.6µM*	?	?	-5%
Cc1c(Cc2ccccc2)sc(NC(=O)c2ccco2)c1C(N)=O	?	1%	15µM*	-16%	i	0%
C/C(N)=C(/C#N)C(=O)COC(=O)[C@@H](NC(=O)c1ccccc1Cl)C(C)C	i	-56%	2.1µM*	-13%	i	-1%
Cc1cc2[nH]c3c(c[n+](C)c4ccccc34)c2cc1C	i	?	?	-9%	?	-2%
SMILES	KB-V1 cytotox	SW480 rerep	MCF10A rerep	RGS4 inhibitor	KB-3-1 cytotox	TSG101-PTAP inh
CC(=O)Nc1ccc(/C=C2\C=C(C(O)c3ccc(NC(C)=O)cc3)c3ccccc32)cc1 (stereo not given)	i	·	·	·	i	·
N=c1c2c(-c3ccccc3)c(-c3ccccc3)n(Cc3ccco3)c2ncn1CCCO	?	?	?	-4%	i	0%
CCCCN(CC)S(=O)(=O)c1ccc(C(=O)Nc2nnc(-c3cccs3)o2)cc1	?	?	?	5%[11.4 µM]	8.2µM*	-5%
O=C(Nc1cccc(C(F)(F)F)c1)C1CCCN(c2ncccn2)C1 (stereo not given)	16µM*	-3%	-4%	-20%	i	·
N#C/C(C(=O)NCCc1ccccc1)=C1/N=C(NC(=O)c2cccs2)c2ccccc21	i	-41%	8.2µM*	-5%	?	-2%
O=C(CSc1n[nH]c(=O)n1Cc1ccccc1)Nc1ccc(F)c(F)c1F	16µM*	-8%	18%	0%	?	-2%
OCCCCNCc1ccc(OCc2ccc(Cl)cc2Cl)cc1	i	3%	10%	18%	i	-6%
COc1ccc(NC(=O)c2cnn(-c3ccc(C)c(C)c3)c2C2CCNCC2)cc1OC	i	·	·	-30%	i	·
Cc1ccc(N2CC3=C(C2=O)C(c2ccc(Br)cc2)NC(=O)N3C)cc1 (stereo not given)	?	·	·	-17%	i	·
O=S(=O)(c1ccc2c(c1)CCN2)N1CCCCCC1	·	·	·	-18%	·	·
Cc1ccc(C(NC(=O)NCCCN2CCOCC2)=C(Cl)Cl)cc1F	?	?	?	4%	?	-3%
COC(=O)c1ccc(C2Nc3c(C)cccc3-c3cc(C)nn32)cc1 (stereo not given)	?	·	·	-1%	?	·
C#C[C@]1(O)CC[C@H]2[C@@H]3CCc4cc(O)ccc4[C@H]3CC[C@@]21C	16µM*	?	18µM*	7%	?	-3%
c1ccc(-n2nnc3c(N4CCOCC4)ncnc32)cc1	16µM*	-9%	?	?	?	-8%
COc1ccc(NC(=O)C(c2ccccn2)N(C(C)=O)c2ccc(C)cc2)cc1 (stereo not given)	18µM*	-160%	2%	-18%	i	-3%
CCn1cc(C(=O)N(C)c2cc(C)ccc2C)c2cc(OC)c(OC)cc2c1=O	i	·	·	2%	i	·
CCC(=O)N(c1nnc(SCC(=O)c2ccc[nH]2)s1)C1CC1	12µM*	-1%	-2%	4%	i	-5%
COc1cccc(C(=O)NCCS(=O)(=O)N2CCCCC2)c1	i	-1%	-2%	-25%	i	0%
